Experiments:
Assay in all cases: DAPPL (digital affinity profiling via proximity ligation, sequencing); 10 mM Tris-HCl pH 7.5, 50 mM NaCl, 1 mM DTT, 4% glycerol, room temperature, 30 min; GST-TFs on glutathione beads, 16-mer random dsDNA library, 0.1% formaldehyde crosslink after washing; high values mean tight binding
[1] = target: T1, FLI1 (Homo sapiens, UniProt Q01543 1-452); conditions: protein: recombinant; tags: N-terminal GST; dsDNA, one strand shown
T1 sequence: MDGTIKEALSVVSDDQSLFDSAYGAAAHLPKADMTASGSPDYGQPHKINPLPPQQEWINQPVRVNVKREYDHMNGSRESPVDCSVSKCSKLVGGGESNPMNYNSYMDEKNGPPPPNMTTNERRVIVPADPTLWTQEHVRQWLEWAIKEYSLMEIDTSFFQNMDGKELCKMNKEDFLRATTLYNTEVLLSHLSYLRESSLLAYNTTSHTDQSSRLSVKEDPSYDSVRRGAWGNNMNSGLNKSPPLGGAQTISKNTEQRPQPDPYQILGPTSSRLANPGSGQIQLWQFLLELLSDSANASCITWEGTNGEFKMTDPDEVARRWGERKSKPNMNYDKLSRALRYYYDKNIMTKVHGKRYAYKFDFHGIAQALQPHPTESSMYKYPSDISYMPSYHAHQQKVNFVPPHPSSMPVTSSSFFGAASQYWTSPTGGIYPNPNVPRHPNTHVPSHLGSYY
Procedure, shortened: (§1)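 Human transcription factors were made in yeast as GST fusions, captured on glutathione beads and barcoded with DNA. With a tag-only sample included, the pool was incubated with 200 nmole of a random double-stranded 16-mer DNA library in Tris/NaCl/DTT/glycerol buffer at room temperature for 30 min, then crosslinked with 0.1% formaldehyde after washing, ligated by proximity, amplified and sequenced. For binding signal, each hexamer's read frequency for a factor is divided by its frequency for the tag-only sample.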

[2] = target: T2, ELK1 (Homo sapiens, UniProt P19419 1-428); conditions: protein: recombinant; tags: N-terminal GST; dsDNA, one strand shown
T2 sequence: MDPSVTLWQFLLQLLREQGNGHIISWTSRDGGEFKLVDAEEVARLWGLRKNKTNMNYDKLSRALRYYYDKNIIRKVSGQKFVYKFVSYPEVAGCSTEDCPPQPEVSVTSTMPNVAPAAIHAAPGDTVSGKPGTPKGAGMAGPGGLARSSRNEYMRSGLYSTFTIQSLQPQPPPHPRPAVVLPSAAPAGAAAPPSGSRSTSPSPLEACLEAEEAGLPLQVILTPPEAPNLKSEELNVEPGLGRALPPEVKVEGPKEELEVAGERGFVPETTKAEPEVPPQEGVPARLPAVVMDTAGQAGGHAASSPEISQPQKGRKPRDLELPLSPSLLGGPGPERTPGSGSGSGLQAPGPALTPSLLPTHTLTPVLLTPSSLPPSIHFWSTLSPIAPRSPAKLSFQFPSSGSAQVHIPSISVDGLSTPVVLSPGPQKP
Procedure, shortened: as §1

[3] = target: T3, GABPA (Homo sapiens, UniProt Q06546 1-454); conditions: protein: recombinant; tags: N-terminal GST; dsDNA, one strand shown
T3 sequence: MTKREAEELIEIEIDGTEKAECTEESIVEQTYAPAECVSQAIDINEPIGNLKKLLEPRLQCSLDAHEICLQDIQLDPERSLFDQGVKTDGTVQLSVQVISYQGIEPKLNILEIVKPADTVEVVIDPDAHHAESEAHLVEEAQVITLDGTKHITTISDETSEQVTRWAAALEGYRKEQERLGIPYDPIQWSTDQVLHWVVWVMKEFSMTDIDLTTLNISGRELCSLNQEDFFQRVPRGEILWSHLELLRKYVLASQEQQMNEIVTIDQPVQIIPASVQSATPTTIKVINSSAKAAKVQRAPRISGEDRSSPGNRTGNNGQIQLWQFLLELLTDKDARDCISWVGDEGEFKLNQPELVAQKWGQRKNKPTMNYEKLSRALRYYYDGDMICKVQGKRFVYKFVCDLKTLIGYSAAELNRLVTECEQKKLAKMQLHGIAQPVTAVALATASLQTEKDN
Procedure, shortened: as §1

[4] = target: T4, ERG (Homo sapiens, UniProt P11308 1-479); conditions: protein: recombinant; tags: N-terminal GST; dsDNA, one strand shown
T4 sequence: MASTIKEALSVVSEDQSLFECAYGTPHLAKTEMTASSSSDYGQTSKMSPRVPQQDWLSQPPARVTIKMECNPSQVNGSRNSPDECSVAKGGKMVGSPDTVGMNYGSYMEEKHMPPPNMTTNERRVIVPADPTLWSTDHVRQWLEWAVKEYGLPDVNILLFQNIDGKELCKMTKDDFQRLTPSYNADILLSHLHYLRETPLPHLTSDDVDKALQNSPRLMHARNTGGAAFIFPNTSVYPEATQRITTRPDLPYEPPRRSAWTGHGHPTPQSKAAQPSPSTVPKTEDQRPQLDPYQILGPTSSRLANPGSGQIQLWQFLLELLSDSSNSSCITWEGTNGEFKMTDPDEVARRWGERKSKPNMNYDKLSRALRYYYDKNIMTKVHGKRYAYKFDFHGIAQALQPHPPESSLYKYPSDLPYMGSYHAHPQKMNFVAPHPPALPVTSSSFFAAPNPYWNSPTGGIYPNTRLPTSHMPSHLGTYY
Procedure, shortened: as §1

[5] = target: ELF1 (Homo sapiens, UniProt P32519 1-619); conditions: protein: recombinant; tags: N-terminal GST; dsDNA, one strand shown
Chain of ELF1 (P32519 whole entry): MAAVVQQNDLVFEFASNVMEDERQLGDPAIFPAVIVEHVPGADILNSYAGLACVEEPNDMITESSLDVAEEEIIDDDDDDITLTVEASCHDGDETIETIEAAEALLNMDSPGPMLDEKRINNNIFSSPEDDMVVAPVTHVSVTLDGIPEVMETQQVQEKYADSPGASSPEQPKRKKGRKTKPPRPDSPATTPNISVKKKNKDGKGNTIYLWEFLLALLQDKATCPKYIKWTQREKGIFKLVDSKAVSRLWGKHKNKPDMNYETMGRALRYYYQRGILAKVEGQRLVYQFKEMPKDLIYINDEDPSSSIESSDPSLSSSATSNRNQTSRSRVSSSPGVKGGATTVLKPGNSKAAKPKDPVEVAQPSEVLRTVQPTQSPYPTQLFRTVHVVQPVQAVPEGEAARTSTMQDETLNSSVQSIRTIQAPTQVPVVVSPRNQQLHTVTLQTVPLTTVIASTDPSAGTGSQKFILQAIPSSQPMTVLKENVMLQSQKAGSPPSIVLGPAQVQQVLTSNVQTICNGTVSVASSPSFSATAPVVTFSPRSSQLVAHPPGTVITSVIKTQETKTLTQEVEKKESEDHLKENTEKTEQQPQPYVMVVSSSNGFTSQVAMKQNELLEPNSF
Procedure, shortened: as §1

[6] = target: T5, EHF (Homo sapiens, UniProt Q9NZC4 1-300); conditions: protein: recombinant; tags: N-terminal GST; dsDNA, one strand shown
T5 sequence: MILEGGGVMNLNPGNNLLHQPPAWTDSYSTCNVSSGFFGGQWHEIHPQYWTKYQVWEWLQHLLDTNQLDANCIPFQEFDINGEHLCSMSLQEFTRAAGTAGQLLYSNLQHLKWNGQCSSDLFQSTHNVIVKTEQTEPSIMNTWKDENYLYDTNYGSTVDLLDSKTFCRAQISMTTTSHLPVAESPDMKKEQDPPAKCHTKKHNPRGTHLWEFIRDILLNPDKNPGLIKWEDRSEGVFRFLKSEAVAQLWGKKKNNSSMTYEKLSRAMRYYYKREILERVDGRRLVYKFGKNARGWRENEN
Procedure, shortened: as §1

[7] = target: SPI1 (Homo sapiens, UniProt P17947 1-270); conditions: protein: recombinant; tags: N-terminal GST; dsDNA, one strand shown
Procedure, shortened: as §1

[8] = target: SPIB (Homo sapiens, UniProt Q01892 1-262); conditions: protein: recombinant; tags: N-terminal GST; dsDNA, one strand shown
Chain of SPIB (Q01892 whole entry): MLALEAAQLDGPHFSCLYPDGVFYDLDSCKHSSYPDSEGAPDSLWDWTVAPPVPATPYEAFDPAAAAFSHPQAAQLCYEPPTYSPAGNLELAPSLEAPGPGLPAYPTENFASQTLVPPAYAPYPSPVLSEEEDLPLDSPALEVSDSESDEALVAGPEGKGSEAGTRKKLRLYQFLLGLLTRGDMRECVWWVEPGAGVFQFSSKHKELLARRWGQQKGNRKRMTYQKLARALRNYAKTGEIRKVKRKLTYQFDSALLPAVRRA
Procedure, shortened: as §1

[9] = target: T6, ELK3 (Homo sapiens, UniProt P41970 1-407); conditions: protein: recombinant; tags: N-terminal GST; dsDNA, one strand shown
T6 sequence: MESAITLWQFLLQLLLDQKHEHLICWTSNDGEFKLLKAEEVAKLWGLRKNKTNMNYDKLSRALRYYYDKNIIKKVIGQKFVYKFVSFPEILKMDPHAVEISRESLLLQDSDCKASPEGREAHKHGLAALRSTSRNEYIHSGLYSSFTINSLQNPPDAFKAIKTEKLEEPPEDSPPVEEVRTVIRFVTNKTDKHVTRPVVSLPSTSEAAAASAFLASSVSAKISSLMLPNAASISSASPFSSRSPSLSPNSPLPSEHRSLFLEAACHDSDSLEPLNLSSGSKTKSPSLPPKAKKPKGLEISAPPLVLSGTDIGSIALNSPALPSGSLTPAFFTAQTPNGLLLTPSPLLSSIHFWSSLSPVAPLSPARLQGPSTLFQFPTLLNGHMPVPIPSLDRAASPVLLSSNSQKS
Procedure, shortened: as §1

[10] = target: T7, FEV (Homo sapiens, UniProt Q99581 1-238); conditions: protein: recombinant; tags: N-terminal GST; dsDNA, one strand shown
T7 sequence: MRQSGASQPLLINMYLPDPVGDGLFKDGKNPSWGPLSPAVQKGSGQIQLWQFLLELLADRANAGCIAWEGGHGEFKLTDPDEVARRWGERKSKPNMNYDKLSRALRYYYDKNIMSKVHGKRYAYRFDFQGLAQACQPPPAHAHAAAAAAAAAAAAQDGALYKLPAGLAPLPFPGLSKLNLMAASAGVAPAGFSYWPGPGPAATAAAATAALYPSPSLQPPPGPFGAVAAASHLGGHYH
Procedure, shortened: as §1

[11] = target: ETV5 (Homo sapiens, UniProt P41161 1-510); conditions: protein: recombinant; tags: N-terminal GST; dsDNA, one strand shown
Chain of ETV5 (P41161 whole entry): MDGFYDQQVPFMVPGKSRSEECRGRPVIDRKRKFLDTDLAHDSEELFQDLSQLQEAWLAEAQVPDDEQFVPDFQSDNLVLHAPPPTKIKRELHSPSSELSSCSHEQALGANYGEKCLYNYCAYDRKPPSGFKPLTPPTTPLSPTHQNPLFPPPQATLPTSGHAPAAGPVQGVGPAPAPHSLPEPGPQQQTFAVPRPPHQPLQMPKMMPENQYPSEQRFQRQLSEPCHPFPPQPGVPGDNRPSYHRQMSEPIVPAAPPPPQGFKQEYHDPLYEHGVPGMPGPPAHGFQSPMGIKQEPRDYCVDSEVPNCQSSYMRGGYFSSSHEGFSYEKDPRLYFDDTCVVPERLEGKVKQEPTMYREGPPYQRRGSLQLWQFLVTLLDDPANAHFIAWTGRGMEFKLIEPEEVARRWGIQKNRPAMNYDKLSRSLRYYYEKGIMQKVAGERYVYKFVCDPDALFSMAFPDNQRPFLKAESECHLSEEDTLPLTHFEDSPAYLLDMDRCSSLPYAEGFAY
Procedure, shortened: as §1

[12] = target: HSF1 (Homo sapiens, UniProt Q00613 1-529); conditions: protein: recombinant; tags: N-terminal GST; chain copies: 3; dsDNA, one strand shown
Chain of HSF1 (Q00613 whole entry): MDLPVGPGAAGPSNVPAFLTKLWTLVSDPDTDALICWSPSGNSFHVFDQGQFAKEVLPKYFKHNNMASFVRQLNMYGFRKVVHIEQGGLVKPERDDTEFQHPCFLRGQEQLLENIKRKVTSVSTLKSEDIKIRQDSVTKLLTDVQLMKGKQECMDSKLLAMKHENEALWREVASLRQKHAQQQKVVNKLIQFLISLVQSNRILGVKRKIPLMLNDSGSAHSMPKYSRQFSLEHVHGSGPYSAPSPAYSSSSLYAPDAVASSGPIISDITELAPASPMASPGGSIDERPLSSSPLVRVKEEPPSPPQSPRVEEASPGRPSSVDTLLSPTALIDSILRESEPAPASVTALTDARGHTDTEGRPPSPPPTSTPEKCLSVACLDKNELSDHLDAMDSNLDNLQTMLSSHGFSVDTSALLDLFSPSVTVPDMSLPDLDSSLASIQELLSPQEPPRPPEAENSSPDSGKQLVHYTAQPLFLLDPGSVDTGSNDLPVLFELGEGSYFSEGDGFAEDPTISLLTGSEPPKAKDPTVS
Procedure, shortened: as §1

[13] = target: T8, SPIC (Homo sapiens, UniProt Q8N5J4 1-248); conditions: protein: recombinant; tags: N-terminal GST; dsDNA, one strand shown
T8 sequence: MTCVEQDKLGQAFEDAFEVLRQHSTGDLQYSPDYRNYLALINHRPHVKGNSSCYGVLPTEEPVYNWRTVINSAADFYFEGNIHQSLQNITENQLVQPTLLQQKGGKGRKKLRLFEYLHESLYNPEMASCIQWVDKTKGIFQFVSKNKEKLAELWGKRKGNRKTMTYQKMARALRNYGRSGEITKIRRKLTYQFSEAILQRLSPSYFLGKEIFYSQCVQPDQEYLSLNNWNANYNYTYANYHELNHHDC
Procedure, shortened: as §1

[14] = target: ELF4 (Homo sapiens, UniProt Q99607 1-663); conditions: protein: recombinant; tags: N-terminal GST; dsDNA, one strand shown
Chain of ELF4 (Q99607 whole entry): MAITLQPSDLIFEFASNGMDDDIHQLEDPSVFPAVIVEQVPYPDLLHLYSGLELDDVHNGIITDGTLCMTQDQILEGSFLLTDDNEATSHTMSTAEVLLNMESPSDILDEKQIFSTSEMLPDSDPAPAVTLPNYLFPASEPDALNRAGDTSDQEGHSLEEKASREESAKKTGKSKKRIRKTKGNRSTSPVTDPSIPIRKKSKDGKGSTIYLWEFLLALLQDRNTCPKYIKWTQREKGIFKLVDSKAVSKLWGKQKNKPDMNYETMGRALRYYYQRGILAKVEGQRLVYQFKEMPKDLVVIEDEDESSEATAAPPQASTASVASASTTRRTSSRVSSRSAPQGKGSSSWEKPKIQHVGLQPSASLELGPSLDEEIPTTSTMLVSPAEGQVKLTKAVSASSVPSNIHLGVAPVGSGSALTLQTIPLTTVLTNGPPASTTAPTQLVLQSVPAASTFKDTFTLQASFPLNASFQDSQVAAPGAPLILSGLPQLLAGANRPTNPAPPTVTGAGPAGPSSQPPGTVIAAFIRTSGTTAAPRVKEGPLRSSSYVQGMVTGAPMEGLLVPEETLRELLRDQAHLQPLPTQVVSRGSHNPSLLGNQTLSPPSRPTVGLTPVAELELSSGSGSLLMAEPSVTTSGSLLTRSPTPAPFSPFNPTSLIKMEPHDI
Procedure, shortened: as §1

[15] = target: T9, ELK4 (Homo sapiens, UniProt P28324-2 1-405); conditions: protein: recombinant; tags: N-terminal GST; dsDNA, one strand shown
T9 sequence: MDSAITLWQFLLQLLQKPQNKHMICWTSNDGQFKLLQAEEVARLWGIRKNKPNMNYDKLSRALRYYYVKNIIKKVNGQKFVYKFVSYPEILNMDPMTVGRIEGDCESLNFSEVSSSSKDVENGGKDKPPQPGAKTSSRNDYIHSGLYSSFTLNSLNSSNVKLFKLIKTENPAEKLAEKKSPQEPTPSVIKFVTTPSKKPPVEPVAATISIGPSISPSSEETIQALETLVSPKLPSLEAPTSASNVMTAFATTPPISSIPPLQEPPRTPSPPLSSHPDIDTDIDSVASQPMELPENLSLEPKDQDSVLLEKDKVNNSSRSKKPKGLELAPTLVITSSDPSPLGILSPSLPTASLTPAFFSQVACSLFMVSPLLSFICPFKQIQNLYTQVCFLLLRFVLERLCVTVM
Procedure, shortened: as §1

[16] = target: T10, ETV2 (Homo sapiens, UniProt O00321 1-342); conditions: protein: recombinant; tags: N-terminal GST; dsDNA, one strand shown
T10 sequence: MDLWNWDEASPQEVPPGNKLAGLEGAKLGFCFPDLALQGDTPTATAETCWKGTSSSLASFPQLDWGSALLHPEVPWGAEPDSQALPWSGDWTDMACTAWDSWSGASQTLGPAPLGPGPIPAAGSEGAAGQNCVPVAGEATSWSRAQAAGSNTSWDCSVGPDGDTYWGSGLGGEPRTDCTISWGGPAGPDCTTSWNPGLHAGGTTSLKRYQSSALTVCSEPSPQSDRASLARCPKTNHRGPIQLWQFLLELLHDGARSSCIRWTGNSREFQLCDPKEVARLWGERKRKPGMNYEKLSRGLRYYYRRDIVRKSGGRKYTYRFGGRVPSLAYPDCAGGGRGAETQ
Procedure, shortened: as §1

[17] = target: T11, ELF3 (Homo sapiens, UniProt P78545 1-371); conditions: protein: recombinant; tags: N-terminal GST; dsDNA, one strand shown
T11 sequence: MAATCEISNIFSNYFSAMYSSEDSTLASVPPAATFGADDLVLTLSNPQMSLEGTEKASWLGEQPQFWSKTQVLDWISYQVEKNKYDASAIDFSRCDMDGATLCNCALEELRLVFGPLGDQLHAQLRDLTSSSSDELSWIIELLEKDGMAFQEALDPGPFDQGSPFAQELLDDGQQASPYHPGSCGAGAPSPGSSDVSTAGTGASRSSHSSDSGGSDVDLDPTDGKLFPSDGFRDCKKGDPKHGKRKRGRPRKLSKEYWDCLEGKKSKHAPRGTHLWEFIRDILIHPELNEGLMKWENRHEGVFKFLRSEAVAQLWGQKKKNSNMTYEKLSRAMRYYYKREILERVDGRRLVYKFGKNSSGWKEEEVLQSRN
Procedure, shortened: as §1

[18] = target: CRX (Homo sapiens, UniProt O43186 1-299); conditions: protein: recombinant; tags: N-terminal GST; dsDNA, one strand shown
Chain of CRX (O43186 whole entry): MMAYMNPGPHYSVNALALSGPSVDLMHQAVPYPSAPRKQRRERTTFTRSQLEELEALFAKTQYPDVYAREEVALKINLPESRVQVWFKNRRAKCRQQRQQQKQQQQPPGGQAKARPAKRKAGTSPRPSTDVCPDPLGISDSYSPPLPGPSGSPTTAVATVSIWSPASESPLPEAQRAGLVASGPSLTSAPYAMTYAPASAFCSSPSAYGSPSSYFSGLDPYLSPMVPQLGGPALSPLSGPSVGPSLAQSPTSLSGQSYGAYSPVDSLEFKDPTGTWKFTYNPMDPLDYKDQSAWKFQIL
Procedure, shortened: as §1

[19] = target: ETV1 (Homo sapiens, UniProt P50549 1-477); conditions: protein: recombinant; tags: N-terminal GST; dsDNA, one strand shown
Chain of ETV1 (P50549 whole entry): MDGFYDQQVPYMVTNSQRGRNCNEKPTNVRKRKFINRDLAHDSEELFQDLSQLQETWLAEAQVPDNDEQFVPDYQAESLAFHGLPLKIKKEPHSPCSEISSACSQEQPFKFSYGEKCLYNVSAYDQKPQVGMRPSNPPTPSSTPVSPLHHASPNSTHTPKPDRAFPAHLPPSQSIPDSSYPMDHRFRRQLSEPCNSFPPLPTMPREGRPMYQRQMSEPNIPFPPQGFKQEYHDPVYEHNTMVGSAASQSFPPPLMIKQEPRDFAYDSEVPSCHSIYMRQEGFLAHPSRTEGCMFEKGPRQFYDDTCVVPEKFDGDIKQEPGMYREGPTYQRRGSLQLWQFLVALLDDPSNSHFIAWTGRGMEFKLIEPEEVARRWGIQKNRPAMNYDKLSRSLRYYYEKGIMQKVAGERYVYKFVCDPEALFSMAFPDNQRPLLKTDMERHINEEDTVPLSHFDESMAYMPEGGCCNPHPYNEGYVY
Procedure, shortened: as §1

With AAGAAT the binding signal [1] was 1.13 fold enrichment (6-mer frequency, TF over GST control), the binding signal [2] was 1.17 fold enrichment (6-mer frequency, TF over GST control) and the binding signal [3] was 1.13 fold enrichment (6-mer frequency, TF over GST control). The binding signal [4] was 1.15 fold enrichment (6-mer frequency, TF over GST control), the binding signal [5] was 1.11 fold enrichment (6-mer frequency, TF over GST control) and the binding signal [6] was 1.14 fold enrichment (6-mer frequency, TF over GST control). The binding signal [7] was 1.18 fold enrichment (6-mer frequency, TF over GST control), the binding signal [8] was 1.14 fold enrichment (6-mer frequency, TF over GST control) and the binding signal [9] was 1.1 fold enrichment (6-mer frequency, TF over GST control). The binding signal [10] was 1.09 fold enrichment (6-mer frequency, TF over GST control), the binding signal [11] was 1.11 fold enrichment (6-mer frequency, TF over GST control) and the binding signal [12] was 1.83 fold enrichment (6-mer frequency, TF over GST control). For the same sequence, the binding signal [13] was 1.08 fold enrichment (6-mer frequency, TF over GST control), the binding signal [14] was 1.24 fold enrichment (6-mer frequency, TF over GST control) and the binding signal [15] was 1.09 fold enrichment (6-mer frequency, TF over GST control). For the same sequence, the binding signal [16] was 1.12 fold enrichment (6-mer frequency, TF over GST control), the binding signal [17] was 1.17 fold enrichment (6-mer frequency, TF over GST control) and the binding signal [18] was 1.43 fold enrichment (6-mer frequency, TF over GST control). The binding signal [19] was 1.15 fold enrichment (6-mer frequency, TF over GST control).

Reference: PMC7862700, “An all-to-all approach to the identification of sequence-specific readers for epigenetic DNA modifications on cytosine”
